Bioassay records (PubChem BioAssay)
SKKanGAS inh: blocks kanamycin growth of S. pyogenes SKKanGAS strain; BacTiter-Glo, 6 h; inhibition, % at 7.5 µM; 300,000 tested, 1.3% active;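 active = mean replicate score, as percent of positive control median, at least 50; inconclusive = mean below 50 but one replicate at or above 50; inactive = mean and every replicate below 50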;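 note: strain carries kanamycin resistance gene driven by streptokinase promoter and grows in 40 µg/ml kanamycin; loss of luminescence reflects streptokinase promoter inhibition or plain growth inhibition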
tim23-1 inh: tim23-1 yeast growth inhibition. S. cerevisiae tim23-1 growth, BacTiter-Glo luminescence, 24 h. inhibition, % at 20 µM. 330,000 tested, 1.3% active;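 active = growth inhibition of the mutant yeast at or above 50%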;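 note: temperature-sensitive mutant grown at 25 °C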
tim10-1 inh: tim10-1 yeast growth inhibition; inhibition, % at 20 µM; S. cerevisiae tim10-1 ts strain growth, BacTiter-Glo, 24 h; AID 463190; 330,000 tested, 2.2% active;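 active = inhibition of at least 40%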;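 note: mutant grown at 25 °C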
TIM10 inh: inhibits growth of TIM10 yeast strain | S. cerevisiae TIM10 strain growth, BacTiter-Glo luminescence, 24 h | inhibition, % at 10 µM | 330,000 tested, 1.4% active;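 active = inhibition of 40% or more at the single tested concentration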;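 note: wild-type TIM10 isogenic control strain grown at permissive 25 °C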
PfHsp90 yeast 2: inhibits growth of yeast expressing Plasmodium falciparum Hsp90 | S. cerevisiae expressing PfHsp90, BacTiter-Glo ATP, 48 h; yeast lacking PDR1 and PDR3 efflux regulators | inhibition, % at 9.4 µM | 310,000 tested, 0.32% active | AID 504621;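 active = every replicate shows inhibition above about 80%, whatever the replicate mean, limit read from the data; inconclusive = mean inhibition reaches the set limit but some replicate falls short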
Each line names hits and unclear results; the compound was inactive in the other large screens. Only some compounds are listed: those with a hit (about 4.4% of all), similar ones and a draw of the others.

COc1ccc(/C=C/C(=O)NC(=S)NCC2CCCO2)cc1 (centres undefined)	none
Cc1ccc(Cn2c(C(CO)Nc3nc(-c4ccc(F)cc4)cs3)nc3ccccc32)cc1 (centres undefined)	SKKanGAS inh 80.4
CCCCCCCC(=O)NNC(=O)c1c(O)c2ccccc2n(CC)c1=O	SKKanGAS inh 99
CC(C)c1c(O)ccc2c1CC[C@H]1C(C)(C)CCC[C@]21C	PfHsp90 yeast 2 113 (no result: SKKanGAS inh, tim23-1 inh, tim10-1 inh, TIM10 inh)
S=c1[nH]cnc2scc(-c3ccc(Cl)cc3)c12	SKKanGAS inh 76 (no result: PfHsp90 yeast 2)
O=C(CNC(=O)c1ccc(Br)o1)Nc1ccc(F)c(S(=O)(=O)N2CCOCC2)c1	none (no result: SKKanGAS inh)
O=C(CNC(=O)c1ccc(F)cc1)NCc1ccc(S(=O)(=O)N2CCOCC2)cc1	none (no result: SKKanGAS inh, PfHsp90 yeast 2)
CCOC(=O)Cc1csc(NC(=O)c2cc(=O)c3ccccc3o2)n1	none
COc1ccccc1C(=O)Nc1nnc(S(=O)(=O)N2CCCCCC2)s1	none
CC(/C=C1\SC(=S)N(CCCC(=O)Nc2ccc(C(=O)O)c(O)c2)C1=O)=C\c1ccccc1	SKKanGAS inh 100 (no result: tim23-1 inh, tim10-1 inh, TIM10 inh, PfHsp90 yeast 2)
O=C(Nc1ccncc1)Nc1cccc(C(F)(F)F)c1	none
CC(=O)c1cccc(N(CC(=O)NC2CCCCC2)C(=O)Cn2nnc(-c3ccccc3)n2)c1	none
C/C(=N\NC(=O)c1ccc(-c2ccccc2)cc1)C1C(=O)c2ccccc2C1=O	SKKanGAS inh 130
CC1CCN(c2nc(-c3cccnc3)nc3scc(-c4ccccc4)c23)CC1	SKKanGAS inh 74.9
Cc1cc2[nH]c3c4ccccc4nc(C)c3c2cc1C	none (no result: SKKanGAS inh, tim23-1 inh, tim10-1 inh, TIM10 inh)
CC1(C)[C@@H](O)CC[C@]2(C)C3C(O)C=C4[C@H]5C[C@@](C)(CO)CC[C@]5(C)CC[C@]4(C)[C@]3(C)CC[C@@H]12 (some centres undefined)	SKKanGAS inh 98.6
CC[C@]12c3[nH]c4ccc(Cl)cc4c3CCN1C(=O)[C@@H](CC(=O)NC/C=C(\C)CCC=C(C)C)C[C@@H]2C(=O)N1CCN(C(=O)C2CC2)CC1	none (no result: SKKanGAS inh)
O=C(Nc1ccc(Nc2ccccc2)cc1)c1c(F)c(F)c(F)c(F)c1F	none
CC(=O)Nc1nc2ccccc2n1Cc1ccc(Cl)cc1	SKKanGAS inh 64
Cc1ccc(F)c(NC(=O)/C(C#N)=C(\O)c2ccc(C(C)(C)C)cc2)c1	SKKanGAS inh 59
Oc1ccc(Br)cc1/C=N/NC(=S)NCCc1ccccc1	SKKanGAS inh 90
COc1ccc(C(=O)c2oc3ccccc3c2NC(C)=O)cc1	none (no result: PfHsp90 yeast 2)
O=C(N/N=C/c1ccc(Br)cc1)c1ccc(NC(=O)c2ccccc2)cc1	none (no result: SKKanGAS inh, tim23-1 inh, tim10-1 inh, TIM10 inh)
Cc1ccc(C(NC(=O)NC(C)c2ccccc2)C(Cl)(Cl)Cl)cc1F (centres undefined)	SKKanGAS inh 56.9
CCCNC(=S)Nc1ccc(Br)cc1	none
O=C(Nc1ccccc1C(=O)N1CCCC1)c1ccc(Cl)c([N+](=O)[O-])c1	none
CCOc1c(Cl)cc(CNCC(O)c2ccccc2)cc1OC (centres undefined)	none
CCCNc1nc(N)nc(-c2cc(Cl)ccc2OC)n1	none
CCOC(=O)c1cn(Cc2ccc(Br)cc2)nn1	none (no result: PfHsp90 yeast 2)
COc1ccc(CCN2CC(C(=O)N(C)Cc3cccnc3)CC2=O)cc1OC (centres undefined)	none (no result: SKKanGAS inh)
Cc1ccc(C(=O)Oc2cc(N)n(S(=O)(=O)c3ccc(C)cc3)n2)cc1	none
Cc1conc1NC(c1cccs1)c1ccc2cccnc2c1O (centres undefined)	SKKanGAS inh 100.0 (no result: PfHsp90 yeast 2)
COc1ccc(Cc2[nH]n3c(=O)cc(C(C)C)nc3c2-c2ccccc2)cc1	SKKanGAS inh 91.2
Nc1nc2ccccc2[nH]1	none
CSc1cccc(-c2nnc(NC(=O)c3cccc(N4C(=O)CCC4=O)c3)o2)c1	SKKanGAS inh 85
Cn1cnnc1SCc1ccc(C(=O)N=Nc2c(O)n(Cc3ccc(Cl)cc3)c3ccccc23)cc1	SKKanGAS inh 57
Cc1cccc(N2C(=O)C(O)=C(C(=O)c3cccs3)C2c2cccc(Oc3ccccc3)c2)n1 (centres undefined)	SKKanGAS inh 65
O=C1/C(=N\S(=O)(=O)c2cccs2)C([n+]2ccc(CCCc3ccccc3)cc2)=C([O-])c2ccccc21	SKKanGAS inh 110 (no result: PfHsp90 yeast 2)
C/C(=N/Nc1cc(-c2ccccc2)nc(-c2ccccc2)n1)c1ccc(O)cc1	SKKanGAS inh 99
COc1cc2ccccc2cc1C(=O)NC(=S)Nc1ccc(C(=O)O)cc1	SKKanGAS inh 54.5
Cc1nn(CCC(=O)O)c2nc(-c3cccnc3)cc(C(F)(F)F)c12	none
CCCc1nc2ccccc2c(=O)n1/N=C/c1ccccc1O	none
CN1C(=O)/C(=N\OC(=O)c2cccc3ccccc23)c2ccccc21	none
COC(=O)c1ccc(CN(c2ccc(C(=O)O)c(O)c2)S(=O)(=O)c2ccc(Cl)c([N+](=O)[O-])c2)cc1	SKKanGAS inh 54.5 (no result: tim23-1 inh, tim10-1 inh, TIM10 inh)
COc1ccc(/C=C/C(=O)NC(=S)NNC(=O)c2cc(OC)c(OC)c(OC)c2)cc1OC	SKKanGAS inh 89 (no result: PfHsp90 yeast 2)
CNC(=S)N/N=C/c1cccc(OCc2ccccc2F)c1	none
CCC(C)(C)C1CCc2[nH]nc(C(=O)NCc3ccccn3)c2C1 (centres undefined)	none (no result: SKKanGAS inh)
O=C(Nc1ccccc1-c1nc2ccccc2[nH]1)c1sc2ccccc2c1Cl	SKKanGAS inh 64.2 (no result: PfHsp90 yeast 2)
O=C(COC(=O)Cc1cn2ccsc2n1)Nc1nc2ccccc2s1	SKKanGAS inh 80.0
c1ccc(-c2nc(N3CCCCCC3)c3ccccc3n2)nc1	SKKanGAS inh 108.7 (no result: PfHsp90 yeast 2)
CCn1cc(C(=O)NC(=S)Nc2ccccc2Br)cn1	SKKanGAS inh 51
CCN(CC)S(=O)(=O)c1cccc(C(=O)NCC(c2ccccc2)N(C)C)c1 (centres undefined)	PfHsp90 yeast 2 107
CC(=O)N1CCN(c2ccc(OC[C@H]3CO[C@](Cn4ccnc4)(c4ccc(Cl)cc4Cl)O3)cc2)CC1	PfHsp90 yeast 2 104
COc1cc(C(C)=O)ccc1OCC(=O)NCC(c1ccc(F)cc1)N1CCOCC1 (centres undefined)	none (no result: SKKanGAS inh, PfHsp90 yeast 2)
COc1ccccc1N1CCN(C2CCN(S(=O)(=O)c3ccc(NC(C)=O)cc3)CC2)CC1	none
CCCCCCCCC(=O)NNC(=O)c1c(O)c2ccccc2n(CC)c1=O	SKKanGAS inh 106
N#CCC(=O)Nc1ccc(C(=O)OCC(=O)NC2CCCCCC2)cc1	none (no result: SKKanGAS inh)
COc1ccccc1CC(Cc1nc2ccccc2[nH]1)c1nc2ccccc2[nH]1 (centres undefined)	none
CCOC(=O)c1c(NC(=O)c2cccs2)sc(CC)c1-c1cccs1	SKKanGAS inh 59.6
CCC(=O)Nc1nc2ccccc2n1Cc1ccc(C)cc1	SKKanGAS inh 94
Cc1nnc(Sc2cc(NCCCO)c([N+](=O)[O-])c3nonc23)s1	SKKanGAS inh inconclusive (no result: tim23-1 inh, tim10-1 inh, TIM10 inh)
COc1cc(/C=C/C(=O)N2CC(C)OC(C)C2)cc(OC)c1OC (centres undefined)	none
